What all share (assay): DAPPL (digital affinity profiling via proximity ligation, sequencing); 10 mM Tris-HCl pH 7.5, 50 mM NaCl, 1 mM DTT, 4% glycerol, room temperature, 30 min; GST-TFs on glutathione beads, 16-mer random dsDNA library, 0.1% formaldehyde crosslink after washing; high values mean tight binding
One assay deals with T1, FEV (Homo sapiens, UniProt Q99581 1-238).
T1 sequence: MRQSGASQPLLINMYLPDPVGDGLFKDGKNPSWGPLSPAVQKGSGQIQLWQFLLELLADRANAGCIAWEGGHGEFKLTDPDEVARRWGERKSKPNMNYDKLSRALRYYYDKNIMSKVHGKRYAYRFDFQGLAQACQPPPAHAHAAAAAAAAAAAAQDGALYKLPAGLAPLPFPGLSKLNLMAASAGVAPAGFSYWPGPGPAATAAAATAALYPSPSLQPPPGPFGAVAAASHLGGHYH
Conditions: protein: recombinant; tags: N-terminal GST; dsDNA, one strand shown. In a few lines: (§1)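 In yeast, human transcription factors were expressed with a GST fusion, then pulled down on glutathione beads and given DNA barcodes. Pooled with a tag-only sample, they were exposed to 200 nmole of a 16-mer random double-stranded DNA library (Tris/NaCl/DTT/glycerol buffer, room temperature, 30 min), washed, crosslinked with 0.1% formaldehyde, proximity-ligated using BsaI/T4 ligase for 1 h at 37 °C, PCR-amplified and read on an Illumina NextSeq500. Each hexamer's frequency of reads for a factor, divided by the matching frequency for the tag-only sample, gives the binding signal.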

A further assay addresses ETV5 (Homo sapiens, UniProt P41161 1-510). The note with it: protein: recombinant; tags: N-terminal GST; dsDNA, one strand shown. In short, it runs like this: as §1
The next assay addresses HSF1 (Homo sapiens, UniProt Q00613 1-529). The note with it: protein: recombinant; tags: N-terminal GST; chain copies: 3; dsDNA, one strand shown. In a few lines: as §1
Another assay addresses T2, SPIC (Homo sapiens, UniProt Q8N5J4 1-248).
T2 sequence: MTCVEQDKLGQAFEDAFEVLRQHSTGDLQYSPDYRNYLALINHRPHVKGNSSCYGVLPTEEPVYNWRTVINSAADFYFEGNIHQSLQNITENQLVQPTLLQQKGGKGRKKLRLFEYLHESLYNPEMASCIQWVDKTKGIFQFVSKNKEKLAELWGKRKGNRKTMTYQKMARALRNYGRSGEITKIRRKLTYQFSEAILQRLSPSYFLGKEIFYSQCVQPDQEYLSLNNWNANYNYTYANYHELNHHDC
The note with it: protein: recombinant; tags: N-terminal GST; dsDNA, one strand shown. In a few lines:
as §1

The next assay concerns the target ELF4 (Homo sapiens, UniProt Q99607 1-663). The note with it: protein: recombinant; tags: N-terminal GST; dsDNA, one strand shown. In a few lines:
as §1

For the next assay, the target named is T3, ELK4 (Homo sapiens, UniProt P28324-2 1-405).
T3 sequence: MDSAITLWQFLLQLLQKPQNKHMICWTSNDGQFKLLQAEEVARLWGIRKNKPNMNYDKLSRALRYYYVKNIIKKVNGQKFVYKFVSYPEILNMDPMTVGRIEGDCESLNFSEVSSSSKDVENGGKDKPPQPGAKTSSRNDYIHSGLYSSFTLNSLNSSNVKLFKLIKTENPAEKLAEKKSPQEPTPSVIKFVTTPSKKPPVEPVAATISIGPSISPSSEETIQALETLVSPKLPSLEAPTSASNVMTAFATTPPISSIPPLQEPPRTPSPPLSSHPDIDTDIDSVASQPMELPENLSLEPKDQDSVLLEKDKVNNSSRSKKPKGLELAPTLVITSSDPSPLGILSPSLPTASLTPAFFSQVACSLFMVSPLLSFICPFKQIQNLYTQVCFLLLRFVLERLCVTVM
The note with it: protein: recombinant; tags: N-terminal GST; dsDNA, one strand shown. In a few lines: as §1

In another assay the target is T4, ETV2 (Homo sapiens, UniProt O00321 1-342).
T4 sequence: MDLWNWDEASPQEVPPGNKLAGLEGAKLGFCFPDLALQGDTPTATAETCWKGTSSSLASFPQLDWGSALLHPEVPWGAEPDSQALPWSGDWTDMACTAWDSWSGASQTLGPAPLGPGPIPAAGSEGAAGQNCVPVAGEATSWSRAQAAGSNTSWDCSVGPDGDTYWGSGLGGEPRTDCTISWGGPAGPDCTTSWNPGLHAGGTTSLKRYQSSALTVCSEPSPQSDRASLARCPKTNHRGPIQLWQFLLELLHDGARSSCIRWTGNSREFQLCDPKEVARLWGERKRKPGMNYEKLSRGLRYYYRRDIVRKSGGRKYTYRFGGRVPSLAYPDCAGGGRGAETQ
Conditions: protein: recombinant; tags: N-terminal GST; dsDNA, one strand shown. In a few lines: as §1

A further assay deals with T5, ELF3 (Homo sapiens, UniProt P78545 1-371).
T5 sequence: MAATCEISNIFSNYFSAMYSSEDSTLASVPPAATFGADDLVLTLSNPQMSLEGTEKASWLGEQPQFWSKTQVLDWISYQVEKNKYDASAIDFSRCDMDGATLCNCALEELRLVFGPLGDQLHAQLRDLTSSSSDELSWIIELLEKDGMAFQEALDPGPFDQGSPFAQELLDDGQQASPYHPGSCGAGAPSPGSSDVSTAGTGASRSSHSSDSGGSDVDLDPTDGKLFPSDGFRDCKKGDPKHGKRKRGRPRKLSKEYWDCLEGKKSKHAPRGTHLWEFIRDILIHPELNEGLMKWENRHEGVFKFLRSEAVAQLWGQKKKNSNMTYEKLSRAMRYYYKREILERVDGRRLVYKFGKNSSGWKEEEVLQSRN
Conditions: protein: recombinant; tags: N-terminal GST; dsDNA, one strand shown. In a few lines: as §1

The target in the next assay is CRX (Homo sapiens, UniProt O43186 1-299). Conditions: protein: recombinant; tags: N-terminal GST; dsDNA, one strand shown. In short, it runs like this:
as §1

In the next assay the target is ETV1 (Homo sapiens, UniProt P50549 1-477). The note with it: protein: recombinant; tags: N-terminal GST; dsDNA, one strand shown. In a few lines:
as §1

For the next assay, the target named is T6, ERF (Homo sapiens, UniProt P50548 1-548).
T6 sequence: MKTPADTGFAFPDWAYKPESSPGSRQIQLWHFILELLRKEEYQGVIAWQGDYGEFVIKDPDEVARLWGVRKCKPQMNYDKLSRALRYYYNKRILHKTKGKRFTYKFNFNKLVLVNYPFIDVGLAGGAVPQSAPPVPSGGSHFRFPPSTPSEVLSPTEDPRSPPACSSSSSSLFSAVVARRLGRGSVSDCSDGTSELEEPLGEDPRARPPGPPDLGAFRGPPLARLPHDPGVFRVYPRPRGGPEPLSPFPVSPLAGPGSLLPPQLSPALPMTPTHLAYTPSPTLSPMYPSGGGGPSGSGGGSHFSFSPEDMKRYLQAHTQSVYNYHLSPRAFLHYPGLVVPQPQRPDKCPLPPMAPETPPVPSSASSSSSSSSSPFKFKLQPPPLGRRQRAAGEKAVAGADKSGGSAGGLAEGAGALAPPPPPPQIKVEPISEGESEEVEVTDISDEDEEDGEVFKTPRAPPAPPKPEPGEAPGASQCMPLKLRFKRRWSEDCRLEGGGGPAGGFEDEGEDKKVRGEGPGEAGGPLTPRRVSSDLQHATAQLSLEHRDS
Conditions: protein: recombinant; tags: N-terminal GST; dsDNA, one strand shown. In short, it runs like this: as §1

In another assay the target is T7, ETV3L (Homo sapiens, UniProt Q6ZN32 1-361).
T7 sequence: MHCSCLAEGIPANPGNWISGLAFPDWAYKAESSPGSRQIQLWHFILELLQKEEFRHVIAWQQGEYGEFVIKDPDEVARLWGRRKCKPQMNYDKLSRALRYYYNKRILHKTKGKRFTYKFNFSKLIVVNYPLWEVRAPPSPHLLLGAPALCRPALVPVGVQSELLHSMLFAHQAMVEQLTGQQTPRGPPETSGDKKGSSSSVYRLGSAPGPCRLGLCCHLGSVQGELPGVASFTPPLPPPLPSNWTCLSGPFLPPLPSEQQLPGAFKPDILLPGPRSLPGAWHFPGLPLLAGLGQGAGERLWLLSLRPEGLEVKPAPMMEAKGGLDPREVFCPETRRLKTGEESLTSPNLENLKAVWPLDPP
Conditions: protein: recombinant; tags: N-terminal GST; dsDNA, one strand shown. In short, it runs like this: as §1

For another assay, the target named is T8, ETS2 (Homo sapiens, UniProt P15036 1-469).
T8 sequence: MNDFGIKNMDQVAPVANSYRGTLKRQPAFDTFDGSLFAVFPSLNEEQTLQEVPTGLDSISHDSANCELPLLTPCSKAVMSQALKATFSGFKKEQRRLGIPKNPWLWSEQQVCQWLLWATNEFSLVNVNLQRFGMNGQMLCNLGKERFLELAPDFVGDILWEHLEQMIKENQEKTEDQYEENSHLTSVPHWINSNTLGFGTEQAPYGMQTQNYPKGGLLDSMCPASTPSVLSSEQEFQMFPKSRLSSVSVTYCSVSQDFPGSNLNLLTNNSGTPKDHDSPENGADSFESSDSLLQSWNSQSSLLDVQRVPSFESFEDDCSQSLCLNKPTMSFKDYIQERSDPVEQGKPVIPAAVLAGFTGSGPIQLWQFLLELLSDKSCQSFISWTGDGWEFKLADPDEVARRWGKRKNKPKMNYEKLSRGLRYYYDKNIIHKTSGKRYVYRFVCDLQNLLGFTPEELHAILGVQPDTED
Conditions: protein: recombinant; tags: N-terminal GST; dsDNA, one strand shown. In short, it runs like this: as §1

The next assay concerns the target T9, SPDEF (Homo sapiens, UniProt O95238 1-335).
T9 sequence: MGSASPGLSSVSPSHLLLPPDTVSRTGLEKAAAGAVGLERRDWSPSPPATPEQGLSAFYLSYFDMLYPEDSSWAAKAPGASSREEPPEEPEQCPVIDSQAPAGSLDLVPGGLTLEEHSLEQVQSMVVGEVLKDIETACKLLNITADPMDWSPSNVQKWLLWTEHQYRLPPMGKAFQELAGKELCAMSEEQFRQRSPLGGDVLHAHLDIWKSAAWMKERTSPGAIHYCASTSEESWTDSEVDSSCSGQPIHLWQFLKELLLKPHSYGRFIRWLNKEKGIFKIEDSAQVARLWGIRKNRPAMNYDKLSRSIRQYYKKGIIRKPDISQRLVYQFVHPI
The note with it: protein: recombinant; tags: N-terminal GST; dsDNA, one strand shown. In short, it runs like this: as §1

A further assay addresses T10, ETV7 (Homo sapiens, UniProt Q9Y603 1-341).
T10 sequence: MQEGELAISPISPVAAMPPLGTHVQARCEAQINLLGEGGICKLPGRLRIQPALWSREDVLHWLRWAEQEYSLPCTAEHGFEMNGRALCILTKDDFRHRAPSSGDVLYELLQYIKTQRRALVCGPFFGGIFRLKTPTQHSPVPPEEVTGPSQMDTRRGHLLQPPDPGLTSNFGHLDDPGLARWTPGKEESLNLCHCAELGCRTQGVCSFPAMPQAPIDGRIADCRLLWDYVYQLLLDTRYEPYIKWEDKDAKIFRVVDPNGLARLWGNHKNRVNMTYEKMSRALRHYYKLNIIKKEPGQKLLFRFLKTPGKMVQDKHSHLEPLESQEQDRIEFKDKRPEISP
Conditions: protein: recombinant; tags: N-terminal GST; dsDNA, one strand shown. In short, it runs like this: as §1

The target of another assay is T11, ELF5 (Homo sapiens, UniProt Q9UKW6-2 1-255).
T11 sequence: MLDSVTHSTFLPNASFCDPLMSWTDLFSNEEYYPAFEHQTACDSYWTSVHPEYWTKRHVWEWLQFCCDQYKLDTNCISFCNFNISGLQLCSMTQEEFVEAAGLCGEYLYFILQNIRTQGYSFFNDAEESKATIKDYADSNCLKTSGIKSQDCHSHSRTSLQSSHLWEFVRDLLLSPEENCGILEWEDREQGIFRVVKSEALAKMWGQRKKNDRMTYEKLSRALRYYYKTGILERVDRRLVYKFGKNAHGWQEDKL
Conditions: protein: recombinant; tags: N-terminal GST; dsDNA, one strand shown. In short, it runs like this: as §1

The target of another assay is T12, ETV3 (Homo sapiens, UniProt P41162-2 1-143).
T12 sequence: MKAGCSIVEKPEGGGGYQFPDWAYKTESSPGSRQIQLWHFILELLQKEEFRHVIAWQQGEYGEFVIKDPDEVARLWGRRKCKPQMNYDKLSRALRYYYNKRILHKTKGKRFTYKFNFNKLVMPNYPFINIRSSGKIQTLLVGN
The note with it: protein: recombinant; tags: N-terminal GST; dsDNA, one strand shown. In short, it runs like this: as §1

A further assay has as its target ETV6 (Homo sapiens, UniProt P41212 1-452). The note with it: protein: recombinant; tags: N-terminal GST; dsDNA, one strand shown. In a few lines: as §1

Chain of CRX (O43186 whole entry): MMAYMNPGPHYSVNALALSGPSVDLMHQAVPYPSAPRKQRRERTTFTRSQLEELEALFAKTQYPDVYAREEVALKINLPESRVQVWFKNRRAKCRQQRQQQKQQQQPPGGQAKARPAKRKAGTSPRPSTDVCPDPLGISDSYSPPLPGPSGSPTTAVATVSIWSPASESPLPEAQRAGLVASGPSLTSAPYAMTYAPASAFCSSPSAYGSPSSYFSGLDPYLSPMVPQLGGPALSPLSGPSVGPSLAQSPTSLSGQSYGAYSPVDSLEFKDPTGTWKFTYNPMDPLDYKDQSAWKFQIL
Chain of HSF1 (Q00613 whole entry): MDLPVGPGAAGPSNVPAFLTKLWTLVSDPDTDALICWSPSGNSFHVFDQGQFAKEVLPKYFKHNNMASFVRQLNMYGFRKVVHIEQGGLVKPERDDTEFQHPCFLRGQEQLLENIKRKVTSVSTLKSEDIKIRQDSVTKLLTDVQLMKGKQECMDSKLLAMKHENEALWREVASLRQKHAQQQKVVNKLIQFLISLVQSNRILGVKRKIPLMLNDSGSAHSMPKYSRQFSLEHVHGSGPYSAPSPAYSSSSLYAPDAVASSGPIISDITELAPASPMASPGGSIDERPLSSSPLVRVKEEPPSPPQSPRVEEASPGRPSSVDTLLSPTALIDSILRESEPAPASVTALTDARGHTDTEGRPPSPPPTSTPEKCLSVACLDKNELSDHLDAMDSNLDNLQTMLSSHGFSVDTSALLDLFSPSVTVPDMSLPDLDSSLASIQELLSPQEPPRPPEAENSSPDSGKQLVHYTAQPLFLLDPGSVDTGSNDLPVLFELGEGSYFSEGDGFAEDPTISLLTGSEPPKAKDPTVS
Chain of ETV1 (P50549 whole entry): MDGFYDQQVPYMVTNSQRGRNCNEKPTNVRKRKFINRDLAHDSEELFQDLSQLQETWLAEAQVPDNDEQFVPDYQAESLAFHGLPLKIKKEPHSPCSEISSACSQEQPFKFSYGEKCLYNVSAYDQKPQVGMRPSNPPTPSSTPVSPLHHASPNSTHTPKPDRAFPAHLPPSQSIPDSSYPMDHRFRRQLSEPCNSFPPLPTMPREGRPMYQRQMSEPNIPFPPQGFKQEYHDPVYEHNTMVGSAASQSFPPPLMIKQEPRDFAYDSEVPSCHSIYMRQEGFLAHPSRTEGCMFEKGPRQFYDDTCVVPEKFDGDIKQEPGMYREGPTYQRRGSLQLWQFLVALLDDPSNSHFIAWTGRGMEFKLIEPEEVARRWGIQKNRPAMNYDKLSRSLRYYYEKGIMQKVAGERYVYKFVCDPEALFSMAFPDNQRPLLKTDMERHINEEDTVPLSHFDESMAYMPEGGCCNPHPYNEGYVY
Chain of ETV5 (P41161 whole entry): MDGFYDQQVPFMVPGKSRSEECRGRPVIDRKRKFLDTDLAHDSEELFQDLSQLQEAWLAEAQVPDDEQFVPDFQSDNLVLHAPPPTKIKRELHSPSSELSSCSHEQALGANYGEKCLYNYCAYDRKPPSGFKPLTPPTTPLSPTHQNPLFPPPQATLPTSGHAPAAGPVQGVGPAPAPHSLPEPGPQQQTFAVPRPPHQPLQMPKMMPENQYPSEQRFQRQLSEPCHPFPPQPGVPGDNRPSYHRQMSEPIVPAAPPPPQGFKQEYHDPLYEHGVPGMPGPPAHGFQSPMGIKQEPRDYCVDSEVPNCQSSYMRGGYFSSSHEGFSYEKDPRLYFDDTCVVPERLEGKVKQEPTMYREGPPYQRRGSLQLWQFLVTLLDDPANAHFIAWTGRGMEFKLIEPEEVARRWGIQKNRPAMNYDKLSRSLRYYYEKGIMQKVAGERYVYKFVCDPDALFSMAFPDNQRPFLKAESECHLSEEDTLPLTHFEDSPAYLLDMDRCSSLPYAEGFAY
Chain of ETV6 (P41212 whole entry): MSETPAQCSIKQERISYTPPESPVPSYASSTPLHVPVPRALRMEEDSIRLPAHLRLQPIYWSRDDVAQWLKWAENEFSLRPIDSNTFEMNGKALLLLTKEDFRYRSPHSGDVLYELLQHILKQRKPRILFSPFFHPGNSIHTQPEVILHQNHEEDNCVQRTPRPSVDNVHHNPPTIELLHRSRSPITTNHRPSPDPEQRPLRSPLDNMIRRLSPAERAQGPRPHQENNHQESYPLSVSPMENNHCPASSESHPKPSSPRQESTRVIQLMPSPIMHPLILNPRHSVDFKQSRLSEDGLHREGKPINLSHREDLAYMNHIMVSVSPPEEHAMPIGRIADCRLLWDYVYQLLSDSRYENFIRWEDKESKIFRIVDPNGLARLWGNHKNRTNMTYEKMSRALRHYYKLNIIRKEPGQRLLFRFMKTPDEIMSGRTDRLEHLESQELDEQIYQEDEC
Chain of ELF4 (Q99607 whole entry): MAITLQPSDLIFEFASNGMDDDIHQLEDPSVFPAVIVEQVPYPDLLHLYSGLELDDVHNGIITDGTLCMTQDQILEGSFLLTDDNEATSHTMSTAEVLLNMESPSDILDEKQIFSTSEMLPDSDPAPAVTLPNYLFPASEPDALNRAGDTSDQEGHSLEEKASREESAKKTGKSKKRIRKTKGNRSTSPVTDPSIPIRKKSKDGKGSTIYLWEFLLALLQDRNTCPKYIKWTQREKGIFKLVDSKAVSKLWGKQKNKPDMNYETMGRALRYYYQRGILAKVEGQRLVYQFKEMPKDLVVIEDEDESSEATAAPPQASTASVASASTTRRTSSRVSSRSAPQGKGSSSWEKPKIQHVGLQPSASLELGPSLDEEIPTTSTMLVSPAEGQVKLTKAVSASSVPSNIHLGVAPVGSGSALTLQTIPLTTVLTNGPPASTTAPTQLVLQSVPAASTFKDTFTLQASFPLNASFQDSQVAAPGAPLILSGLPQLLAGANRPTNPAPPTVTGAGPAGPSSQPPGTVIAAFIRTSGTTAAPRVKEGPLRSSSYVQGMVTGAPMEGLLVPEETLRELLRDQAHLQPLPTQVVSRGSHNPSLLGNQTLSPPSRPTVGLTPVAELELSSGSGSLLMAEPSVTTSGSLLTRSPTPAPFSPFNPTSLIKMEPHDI

As to AAACCC, the binding signal with FEV is 1.29 fold enrichment (6-mer frequency, TF over GST control); with ETV5, 1.29 fold enrichment (6-mer frequency, TF over GST control); in the assay with HSF1 it was 1.21 fold enrichment (6-mer frequency, TF over GST control); in the assay with SPIC it was 1.2 fold enrichment (6-mer frequency, TF over GST control); with ELF4, 1.34 fold enrichment (6-mer frequency, TF over GST control); in the assay with ELK4 it was 1.24 fold enrichment (6-mer frequency, TF over GST control). Besides, the binding signal was 1.34 fold enrichment (6-mer frequency, TF over GST control) with ETV2; 1.42 fold enrichment (6-mer frequency, TF over GST control) with ELF3; 1.35 fold enrichment (6-mer frequency, TF over GST control) with CRX; 1.36 fold enrichment (6-mer frequency, TF over GST control) with ETV1; 1.28 fold enrichment (6-mer frequency, TF over GST control) in the assay with ERF; 1.29 fold enrichment (6-mer frequency, TF over GST control) with ETV3L. Further, the binding signal was 1.26 fold enrichment (6-mer frequency, TF over GST control) in the assay with ETS2; 1.34 fold enrichment (6-mer frequency, TF over GST control) with SPDEF; 1.25 fold enrichment (6-mer frequency, TF over GST control) in the assay with ETV7; 1.31 fold enrichment (6-mer frequency, TF over GST control) in the assay with ELF5; 1.29 fold enrichment (6-mer frequency, TF over GST control) with ETV3; 1.34 fold enrichment (6-mer frequency, TF over GST control) in the assay with ETV6.

Source of the values: paper PMC7862700, “An all-to-all approach to the identification of sequence-specific readers for epigenetic DNA modifications on cytosine”.
